Assay outcomes deposited in PubChem BioAssay by several laboratories.
Compounds with a hit are over-represented: about 3.7% of the library has one in this group of screens.
TIM10 inh: TIM10 yeast growth inhibition; 330,000 compounds, 1.4% hits; inhibition, % at 10 µM; S. cerevisiae TIM10 strain growth, BacTiter-Glo luminescence, 24 h;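 active = inhibition of 40% or more at the single tested concentration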;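 also: wild-type TIM10 isogenic control strain grown at permissive 25 °C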
V-ATPase pH: regulators of yeast V-ATPase proton transport; S. cerevisiae, pHLuorin cytosolic pH fluorescence; response, % at 10 µM; 350,000 compounds, 0.37% hits; AID 504577; in the data active = response mostly above about 7.3%, no sharp cut-off; inactive = mostly below about 5.4%; also: actives read high
tim10-1 inh: tim10-1 yeast growth inhibition. AID 463190. inhibition, % at 20 µM. S. cerevisiae tim10-1 ts strain growth, BacTiter-Glo, 24 h. 330,000 compounds, 2.2% hits;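 active = inhibition of at least 40%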;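 also: mutant grown at 25 °C; 0% = DMSO wells with yeast and 100% = wells holding no yeast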
PfHsp90 set2: inhibits growth of yeast expressing Plasmodium falciparum Hsp90; S. cerevisiae expressing PfHsp90, BacTiter-Glo ATP, 48 h; yeast lacking PDR1 and PDR3 efflux regulators; 310,000 compounds, 0.32% hits; inhibition, % at 9.4 µM;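 active = every replicate shows inhibition above about 80%, whatever the replicate mean, limit read from the data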;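 also: 0% = DMSO neutral controls and 100% = 20 µM radicicol positive controls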
tim23-1 inh: tim23-1 yeast growth inhibition; 330,000 compounds, 1.3% hits; S. cerevisiae tim23-1 growth, BacTiter-Glo luminescence, 24 h; inhibition, % at 20 µM;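 active = growth inhibition of the mutant yeast at or above 50%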;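 also: temperature-sensitive mutant grown at 25 °C; plate controls were DMSO-treated mutant yeast for no effect and medium wells lacking yeast for full effect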
Numbers without * were called inactive; . = not tested or not shown.

SMILES	TIM10 inh	V-ATPase pH	tim10-1 inh	PfHsp90 set2	tim23-1 inh
CCOC(=O)c1c(C)c(C(=O)Nc2cc(OC)ccc2OC)c(C)n1CC	.	14.9*	.	-3.3	.
CN(NC(=O)Nc1ccc(Cl)cc1)c1ncc(C(F)(F)F)cc1Cl	20.9	-5.4	5.6	15.0	17.5
CCN1/C(=C/c2ccc3cc(C)ccc3[n+]2CC)Sc2cc(C)ccc21	.	7.3	.	93.7*	.
Cc1cccc(NC(=S)N2CCN(Cc3ccccc3)CC2)c1C	2.2	16.2*	5.1	7.4	27.7
CC1=C(C(=O)N(C)C)CC(CC(=O)NCCN2CCOCC2)C(=O)N1Cc1ccc(F)cc1 (stereo unspecified)	.	2.1	.	.	.
Cc1ccccc1NS(=O)(=O)c1ccc(NS(=O)(=O)c2cccs2)cc1	-14.3	3.9	6.3	-4.5	9.1
O=C(CSc1nnc(NC(=O)c2ccc(F)cc2F)s1)NC1CCCC1	-20.0	-4.1	0.0	1.6	10.6
Cc1nc(Nc2cccc(Cl)c2)c2oc3ccccc3c2n1	32.7	-2.8	32.4	-8.7	43.5
CCn1cc(S(=O)(=O)CC(=O)Nc2ccc(OC)cc2)c2ccccc21	-2.6	15.9*	-9.4	2.1	1.9
CCc1ccc(OC(=O)Cc2ccc(OC)c(S(=O)(=O)N3CCOCC3)c2)cc1	14.9	-3.3	9.3	0.9	20.9
Cc1ccc(NC(=O)C(=O)Nc2ccc(C)cn2)nc1	9.0	-0.7	-13.0	-9.0	4.7
O=C(O)C1CC=CCC1C(=O)Nc1cc(Cl)ccc1Cl (stereo unspecified)	-7.1	0.5	10.7	.	5.1
CCN(CC)CCNC(=O)c1c(C)n(-c2ccccc2)c2cc(Br)c(OC)cc12	2.9	1.2	29.0	3.6	15.1
O=C1/C(=C/c2ccncc2)CCC/C1=C\c1ccncc1	.	6.5	.	101.8*	.
COc1cccc(/C=C/c2ccc3cccc(O)c3n2)c1	15.3	-0.2	17.5	102.7*	22.0
COCCC(C(=O)Oc1c(C(C)(C)C)cc(C)cc1C(C)(C)C)c1ccccc1 (stereo unspecified)	13.7	0.6	18.1	14.2	17.3
Cc1ccc(/C=N\NC(=O)C2COc3cc4ccccc4cc3O2)o1 (stereo unspecified)	-12.8	0.0	24.4	-13.3	32.1
Cc1[nH]c2ccccc2c1/C=C/c1cc[n+](C)cc1	.	13.0*	.	-2.8	.
CC1=C(C(=O)OCc2ccccc2)C(/C=C/c2ccccc2)NC(=S)N1 (stereo unspecified)	35.0	-2.1	-3.6	85.4*	35.8
COCCn1c(=S)[nH]c2cc(C(=O)NC3CCCC(C)C3C)ccc2c1=O (stereo unspecified)	.	5.6	.	.	.
Cc1c(OCC(=O)C(C)(C)C)ccc2c(-c3ccccc3)cc(=O)oc12	-107.5	-3.5	-28.5	96.1*	1.9
O=C(CN1CCN(Cc2ccc(Cl)cc2)C1=O)NCCCN1CCN(c2ccc(F)cc2)CC1	20.2	16.6*	-2.4	14.0	-8.6
Cc1ccc(NC(=O)c2cc(N3C(=O)C=CC3=O)ccc2N2CCOCC2)cc1	.	8.4	.	105.6*	.
Cc1ccc(O)c(NC(=S)NC(=O)c2ccc(-c3ccc(Cl)cc3)o2)c1	0.9	-0.6	15.2	121.8*	23.4
COc1ccc(-c2cc(C3CCN(CC(O)C(F)(F)F)CC3)[nH]n2)cc1 (stereo unspecified)	14.1	1.1	-3.7	3.4	7.1
SMILES	TIM10 inh	V-ATPase pH	tim10-1 inh	PfHsp90 set2	tim23-1 inh
Cc1cccc(Nc2nc(N)c([N+](=O)[O-])c(N3CC(C)CC(C)C3)n2)c1 (stereo unspecified)	15.7	5.3	-3.0	101.1*	28.9
CCOc1c(Cl)cc(CNCC(C)C)cc1Cl	4.3	19.8*	6.6	3.5	-2.5
Oc1c(C(c2ccccc2)N2CCOCC2)ccc2ccccc12 (stereo unspecified)	.	4.2	.	101.1*	.
Cc1ccc(CNc2ccc(N3CCOCC3)cc2)cc1	-2.5	11.3*	-7.1	12.2	-2.7
CCCCn1c(N)c(N(CCC(C)C)C(=O)C2CCCC2)c(=O)[nH]c1=O	-2.2	-3.8	0.9	.	-5.8
CCOC(=O)c1nn(-c2ccc(Cl)cc2)c(C)cc1=O	18.6	-2.3	-0.2	31.5	1.1
